The values below come from PubChem BioAssay (EPA / NIEHS).

Experiment [1] is described as follows: BSK_CASM3C_SRB: Viability Assessment in the BioMAP Diversity Plus: CASM3C Assay (AID 2283050).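 Also: total protein by SRB staining as cytotoxicity measure in parallel cultures; cells exposed to compound for 24 h.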 As to conditions: primary human coronary artery smooth muscle cells.
Read-out in experiment [2]: Thrombomodulin, THBD (gene 7056)
The experiment is described as follows: BSK_CASM3C_Thrombomodulin: BioMAP Diversity Plus: CASM3C Assay for Thrombomodulin Biomarker Activity (AID 2283051).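 Also: thrombomodulin protein level measured by ELISA 24 h after dosing.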 The conditions noted are these: primary human coronary artery smooth muscle cells; actives raise or lower the signal.

Read-out in experiment [3]: Tissue Factor, F3 (gene 2152)
The experiment is described as follows: BSK_CASM3C_TissueFactor: BioMAP Diversity Plus: CASM3C Assay for Tissue Factor Biomarker Activity (AID 2283052).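 Also: cell surface tissue factor protein level read by ELISA.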 As to conditions: primary human coronary artery smooth muscle cells; actives raise or lower the signal.

Read-out in experiment [4]: Interferon-gamma inducible Protein 10 (IP10), CXCL10 (gene 3627)
The experiment is described as follows: BSK_hDFCGF_IP10: BioMAP Diversity Plus: hDFCGF Assay for Interferon-gamma inducible Protein 10 (IP10) Biomarker Activity (AID 2283053). As to conditions: primary human foreskin fibroblasts; actives raise or lower the signal. In short, it runs like this: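 IP-10 levels, quantified by ELISA, are taken from human foreskin fibroblast cultures 24 h after chemical treatment, with DMSO serving as negative control and baseline for bidirectional analysis.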

Read-out in experiment [5]: Urokinase-type plasminogen activator receptor (uPAR), PLAUR (gene 5329)
The experiment is described as follows: BSK_CASM3C_uPAR: BioMAP Diversity Plus: CASM3C Assay for Urokinase-type plasminogen activator receptor (uPAR) Biomarker Activity (AID 2283054).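 Also: cell-surface uPAR protein level quantified by ELISA.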 The conditions noted are these: primary human coronary artery smooth muscle cells; actives raise or lower the signal.

Read-out in experiment [6]: Vascular cell adhesion molecule 1 (VCAM1), VCAM1 (gene 7412)
Put plainly: BSK_CASM3C_VCAM1: BioMAP Diversity Plus: CASM3C Assay for Vascular cell adhesion molecule 1 (VCAM1) Biomarker Activity (AID 2283055).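 Also: VCAM-1 protein level quantified by ELISA on the cells.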 The conditions noted are these: primary human coronary artery smooth muscle cells; actives raise or lower the signal.

Read-out in experiment [7]: Collagen III, COL3A1 (gene 1281)
The experiment is described as follows: BSK_hDFCGF_CollagenIII: BioMAP Diversity Plus: hDFCGF Assay for Collagen III Biomarker Activity (AID 2283056). As to conditions: primary human foreskin fibroblasts; actives raise or lower the signal. The gist of the method: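 hDFCGF primary human dermal fibroblasts; 24 h chemical exposure; collagen III by ELISA; bidirectional curve fit vs DMSO baseline (gain or loss of signal).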

Read-out in experiment [8]: Epidermal growth factor receptor (EGFR), EGFR (gene 1956)
The experiment is described as follows: BSK_hDFCGF_EGFR: BioMAP Diversity Plus: hDFCGF Assay for Epidermal growth factor receptor (EGFR) Biomarker Activity (AID 2283057). As to conditions: primary human foreskin fibroblasts; actives raise or lower the signal. In short, it runs like this:
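Measured by ELISA: EGFR levels on primary human foreskin fibroblasts 24 h after chemical treatment, analysed relative to DMSO with bidirectional fitting.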

Read-out in experiment [9]: Interleukin-8 (IL8), CXCL8 (gene 3576)
The experiment is described as follows: BSK_hDFCGF_IL8: BioMAP Diversity Plus: hDFCGF Assay for Interleukin-8 (IL8) Biomarker Activity (AID 2283058). As to conditions: primary human foreskin fibroblasts; actives raise or lower the signal. The gist of the method:
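ELISA read-out of IL-8 from primary human foreskin fibroblast cultures taken 24 h after dosing; values are bidirectional fits relative to DMSO vehicle.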

Experiment [10] can be described thus: BSK_hDFCGF_Proliferation: Cell Proliferation Assessment in the BioMAP Diversity Plus: hDFCGF Assay (AID 2283059).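 Also: curves fitted for both rise and fall of signal versus DMSO baseline.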 As to conditions: primary human foreskin fibroblasts. The gist of the method:
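Sub-confluent human foreskin fibroblast cultures receive test chemical […]. Relative cell number is quantified by sulforhodamine B staining (0.1%, after 10% TCA fixation) at 560 nm, with bidirectional fitting referenced to DMSO.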

The term AC50 denotes the midpoint of the concentration-response curve, whichever way the signal moves.

Where “and” joins values, the source holds several entries; their conditions need not be identical. Equal entries are not always repeated. More than one record can exist for a structure, and the calls need not agree. Calls of active or inactive are those of the source. The calls were made as follows: active = hit-call score of the fitted dose curve at least 0.9, where 1 is the maximum; inactive = score below 0.9.

On to `O=C(O)C(F)(F)C(F)(F)C(F)(F)C(F)(F)C(F)(F)C(F)(F)C(F)(F)C(F)(F)C(F)(F)C(F)(F)C(F)(F)C(F)(F)C(F)(F)F`, for which the result in [1], in experiment [2], in [3], in experiment [4], in experiment [5] and in [6] was inactive. Besides, the outcome in experiment [7], in experiment [8], in experiment [9] and in experiment [10] was inactive. Besides, the AC50 in experiment [4] is 5.35 µM (active); in experiment [7] it was 641 nM (active).
In the case of `CCO[Si](CCC(F)(F)C(F)(F)C(F)(F)C(F)(F)C(F)(F)C(F)(F)F)(OCC)OCC`, the result in experiment [1], in experiment [2], in [3], in experiment [4], in [5] and in [6] was inactive. In addition, the outcome in experiment [7], in [8], in experiment [9] and in experiment [10] was inactive. Further, the AC50 in [3] was 1.58 µM (active).
`FC(F)(I)C(F)(F)C(F)(F)C(F)(F)I`: the AC50 in experiment [1] is 43.5 µM (active) and 47.2 µM (active) and 48.7 µM (active); in experiment [3], 30 µM (active) and 40.4 µM (active); in [4] it was 47.9 µM (active) and 55.1 µM (active) and 58.4 µM (active); in experiment [5] it was 47.2 µM (active) and 43.9 µM (active) and 54.4 µM (active); in [6] it was 45.7 µM (active) and 45.6 µM (active) and 47.9 µM (active); in experiment [7] it was 30 µM (active) and 44.1 µM (active) and 39.5 µM (active). Further, the AC50 in experiment [9] was 53.7 µM (active) and 54.7 µM (active) and 56.5 µM (active); in [10] it was 48.7 µM (active) and 45.5 µM (active) and 43.3 µM (active). Besides, the outcome in [2] and in [3] was inactive.
Regarding `O=C(Cl)C(F)(F)C(F)(F)C(F)(F)C(F)(F)C(F)(F)C(F)(F)C(F)(F)C(F)(F)F`, the result in experiment [1], in experiment [2], in [3], in [5], in [6] and in experiment [7] was inactive. Also, in experiment [9], the result was inactive. Besides, the half-maximal activity concentration (AC50) in [4] was 24.8 µM (active) and 36.7 µM (active) and 32.9 µM (active); in [6], 30 µM (active); in experiment [10], 49.7 µM (active) and 49.4 µM (active) and 49.5 µM (active).
For `C=CC(F)(F)C(F)(F)C(F)(F)C(F)(F)C(F)(F)C(F)(F)C(F)(F)C(F)(F)C=C`, the result in experiment [1], in experiment [2], in experiment [3], in [4], in experiment [5] and in experiment [6] was inactive. Further, the outcome in experiment [7], in experiment [8], in [9] and in experiment [10] was inactive.
Regarding `FC(F)(F)C(F)(F)C(F)(F)C(F)(F)C(F)(F)CCI`, the result in experiment [1], in [2], in [3], in experiment [4], in experiment [5] and in experiment [6] was inactive. Besides, the result in experiment [7] and in experiment [9] was inactive. Besides, the concentration at half-maximal activity (AC50) in experiment [4] was 22.2 µM (active); in [10] it was 32.1 µM (active) and 31.2 µM (active).
Consider `O=P(O)(O)OCCC(F)(F)C(F)(F)C(F)(F)C(F)(F)C(F)(F)C(F)(F)F`, for which the result in experiment [1], in [2], in [3], in [4], in experiment [5] and in experiment [6] was inactive. Also, the result in experiment [7], in experiment [9] and in [10] was inactive. For the same compound, the AC50 in experiment [4] was 7.21 µM (active).
Turning to `FC(F)(F)C(F)(F)C(F)(F)C(F)(F)C(F)(F)C(F)(F)C(F)(F)Br`, the result in experiment [1], in experiment [2], in [3], in experiment [4], in experiment [5] and in experiment [6] was inactive. Moreover, the outcome in experiment [7], in experiment [8], in experiment [9] and in [10] was inactive.
As for `O=C(O)C(F)(F)C(F)(F)C(F)(F)C(F)(F)C(F)(F)C(F)(F)C(F)(F)C(F)(F)Cl`, the outcome in [1], in [2], in experiment [3], in experiment [5], in [6] and in experiment [7] was inactive. The outcome in experiment [9] was inactive. In addition, the AC50 in [4] was 39.2 µM (active) and 41.9 µM (active); in experiment [7], 8330 nM (active); in experiment [10] it was 43.1 µM (active) and 45.7 µM (active).
Regarding `CCc1c(Br)c(Br)c(Br)c(Br)c1Br`, the result in [1], in experiment [2], in experiment [4], in [5], in experiment [6] and in experiment [7] was inactive. Also, the outcome in [8], in experiment [9] and in [10] was inactive. Besides, the AC50 in [3] is 4.48 µM (active).
On to `CCCCCCCCC(F)(F)C(F)(F)C(F)(F)C(F)(F)C(F)(F)C(F)(F)F`, for which the outcome in experiment [1], in experiment [2], in [3], in experiment [4], in [5] and in experiment [6] was inactive. Moreover, the outcome in [7], in experiment [8], in [9] and in [10] was inactive.
In the case of `CCCCCCOC(=O)c1ccccc1O`, the result in [1], in experiment [2], in experiment [3], in experiment [5], in [6] and in experiment [8] was inactive. For the same compound, the half-maximal activity concentration (AC50) in experiment [4] was 38.1 µM (active) and 40.6 µM (active); in experiment [7], 24.5 µM (active) and 16.9 µM (active); in experiment [9], 36.9 µM (active) and 42.9 µM (active); in [10], 15.1 µM (active) and 14.2 µM (active).
Turning to `Oc1ccc(Nc2ccccc2)cc1`, the result in experiment [1], in experiment [4], in [5], in experiment [6], in [7] and in [8] was inactive. For the same compound, in experiment [9], the result was inactive. Moreover, the AC50 in experiment [2] was 5.45 µM (active); in experiment [3], 11 µM (active); in [10] it was 26.5 µM (active).
For `OCC(F)(F)C(F)(F)C(F)(F)C(F)(F)C(F)(F)C(F)(F)F`, the result in experiment [1], in experiment [2], in [3], in experiment [5], in experiment [6] and in [8] was inactive. Besides, the outcome in experiment [9] was inactive. Besides, the concentration at half-maximal activity (AC50) in experiment [4] is 55.1 µM (active) and 41.2 µM (active); in [7], 30 µM (active) and 49.7 µM (active); in experiment [10] it was 56.1 µM (active) and 54.4 µM (active).
`OCCCC(F)(F)C(F)(F)C(F)(F)C(F)(F)C(F)(F)C(F)(F)C(F)(F)F`: the concentration at half-maximal activity (AC50) in experiment [1] is 22.6 µM (active) and 25.1 µM (active); in experiment [3], 20.8 µM (active); in experiment [4] it was 11.8 µM (active) and 14 µM (active); in [5], 24.5 µM (active) and 45 µM (active); in experiment [6], 26.2 µM (active) and 41.2 µM (active); in [7] it was 11.6 µM (active) and 14.6 µM (active). Also, the concentration at half-maximal activity (AC50) was 17.8 µM (active) and 20.8 µM (active) in experiment [9]; 6.74 µM (active) and 7.22 µM (active) in [10]. Besides, the result in experiment [2] and in [3] was inactive.
